This passage reports growth inhibition results from PubChem BioAssay (NCI).

The panel holds about 79,000 compounds, 15% with a hit somewhere; the sample as a whole holds those more often. A number with no mark means an inactive call. Active and inactive are the calls of the source. No stated cut-off is given here; in the data, active means growth inhibition above about 70%; inactive means the rest.

Test [1] in a line: NCI Yeast Anticancer Drug Screen. Data for the rad50 strain (AID 155).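 Further: 0% = growth of vehicle-only cultures of the same strain.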 To be noted: S. cerevisiae rad50 strain growth inhibition; at 50.0 µM; active compounds read high. In a few lines: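 Compounds were tested on a yeast strain with an engineered DNA damage repair alteration; the reported value is growth inhibition normalised to vehicle treatment.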
A short description of test [2]: NCI Yeast Anticancer Drug Screen. Data for the mec2-1 strain (AID 157). The settings on record: S. cerevisiae mec2-1 strain, at 50.0 µM, active compounds read high. A digest of the protocol: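 Using mec2-1 yeast: add compound, measure growth, express inhibition versus vehicle-treated cultures.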
The nature of test [3]: NCI Yeast Anticancer Drug Screen. Data for the sgs1 mgt1 strain (AID 161).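 Further: 0% = growth of cultures given vehicle only.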 To be noted: S. cerevisiae sgs1 mgt1 strain, at 50.0 µM, active compounds read high. In a few lines:
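Percent growth inhibition was derived by comparing compound-exposed mutant yeast with vehicle-exposed cultures. The strain carries alterations in DNA damage repair.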

The nature of test [4]: NCI Yeast Anticancer Drug Screen. Data for the cln2 rad14 strain (AID 165).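 Further: 0% = growth equal to vehicle treated cultures.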 To be noted: S. cerevisiae cln2 rad14 strain, at 50.0 µM, active compounds read high. A digest of the protocol: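 Yeast strain cln2 rad14, bearing defects in cell cycle control and DNA repair, serves as the test system; values reflect growth inhibition compared with vehicle.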
Test [5] can be described thus: NCI Yeast Anticancer Drug Screen. Data for the bub3 strain (AID 167). To be noted: S. cerevisiae bub3 mutant strain, at 50.0 µM, active compounds read high. In a few lines:
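Growth of a checkpoint-deficient yeast mutant is measured after compound exposure. Values represent inhibition relative to vehicle.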

Test [6] can be described thus: NCI Yeast Anticancer Drug Screen. Data for the mlh1 rad18 strain (AID 175). To be noted: S. cerevisiae mlh1 rad18 strain growth inhibition; at 50.0 µM; active compounds read high. A digest of the protocol: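 Steps: expose repair-defective yeast to compound; measure growth; express inhibition against vehicle-treated controls.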

With `OCc1ccccc1`, the growth inhibition in test [1] was 37%; in test [2], 19.2%; in test [3] it was 0.1%; in test [4], -14.7%; in test [5], 29.4%; in test [6], 26.1%.

For the molecule `CC(C#N)(Nc1ccccc1)c1ccccc1` (stereo unspecified), the growth inhibition in test [1] is 0.6%; in test [2], 6.75%; in test [3] it was 6.9%; in test [4], -32.6%; in test [5] it was -10.7%; in test [6], -6.4%.

Turning to `Cc1nc(N)c(N2CCN(CN)CC2)c(=O)[nH]1`, the growth inhibition in test [1] is -35.2%; in test [2], 7.1%; in test [3] it was -5.85%; in test [4], 21.6%; in test [5] it was 25.9%; in test [6], -38%.

Consider `Cc1ccc([N+](=O)[O-])cc1NC(=O)Cc1ccccc1`, for which the growth inhibition in test [1] was 4.05%; in test [2], 29.8%; in test [3], 1.45%; in test [4], -8%; in test [5] it was 18.3%; in test [6], 17.6%.

Regarding `CCC(C)C(N=C1N=CNC2=NC=NC12)C(=O)O` (stereo unspecified), the growth inhibition in test [1] was 0.45%; in test [2] it was -27.8%; in test [3] it was -2.6%; in test [4] it was 6.5%; in test [5] it was -10.6%; in test [6], -4.1%.

Regarding `CN(C)CCN1CC2C3CCCCC3=C3CCCCC3C2C1` (stereo unspecified), the growth inhibition is -0.45% in test [1]; 10.1% in test [2]; 31.9% in test [3]; -24.4% in test [4]; 23.8% in test [5]; 37.9% in test [6].

With `CC1=N[C@](C)(C2CC3C=CC2C3=O)COC1=O` (stereo partly specified), the growth inhibition in test [1] was -15.5%; in test [2], -18.5%; in test [3], -27%; in test [4] it was -1.9%; in test [5], -11.6%; in test [6], -5.45%.

In the case of `CCCCCCCCCCCCCCCCCCn1cnc2c(=S)nc[nH]c21`, the growth inhibition was -37.5% in test [1]; -2.2% in test [2]; -0.75% in test [3]; -20.5% in test [4]; 0.5% in test [5]; -34.1% in test [6].

In the case of `COc1ccc(C(=O)CCl)c(O)c1OC`, the growth inhibition is -4.95% in test [1]; 5.95% in test [2]; -5.6% in test [3]; 14.8% in test [4]; 5.7% in test [5]; 11.8% in test [6].

Take `COC1=CC(=O)N/C1=C(\OC)c1ccccc1`: the growth inhibition in test [1] is -24.5%; in test [2], -0.95%; in test [3], -7%; in test [4], -5.6%; in test [5], -15.2%; in test [6], -5.2%.

For `COC(=O)CC1(C(=O)OC)Oc2ccc(Br)cc2C(=O)N1c1cccc(Cl)c1Cl` (stereo unspecified), the growth inhibition was 52.4% in test [1]; 13.8% in test [2]; 46.5% in test [3]; 40.6% in test [4]; 52.9% in test [5]; 54.1% in test [6].

In the case of `O=C1c2ccccc2OCC1CS(=O)(=O)CC1COc2ccccc2C1=O` (stereo unspecified), the growth inhibition was -9.5% in test [1]; 9.7% in test [2]; -5.45% in test [3]; 16.2% in test [4]; -0.5% in test [5]; 7.4% in test [6].

As for `CCCCCCCCCOCC(COP(=O)([O-])OCC[N+](C)(C)C)OC` (stereo unspecified), the growth inhibition in test [1] is 10.2%; in test [2] it was 13.3%; in test [3] it was 1.4%; in test [4], -22.4%; in test [5] it was -7.75%; in test [6], 17.5%.

With `CN(C)N=Nc1ccc(Cl)cc1C(=O)O`, the growth inhibition is 14.8% in test [1]; 12.3% in test [2]; 20.7% in test [3]; 2.2% in test [4]; 17.9% in test [5]; 41% in test [6].

Regarding `N#Cc1ccc2c(c1)Sc1ccccc1N2`, the growth inhibition in test [1] was 7.5%; in test [2], 3.05%; in test [3], -2.9%; in test [4] it was -43.4%; in test [5], -31%; in test [6], 21.7%.

`OCC(O)C(O)C(O)C(O)C(OCc1ccccc1)OCc1ccccc1` (stereo unspecified): the growth inhibition was 11.3% in test [1]; 7.55% in test [2]; -23.6% in test [3]; -12.7% in test [4]; 5.1% in test [5]; 9.85% in test [6].

As for `N#CCCC1(CCC#N)CCc2ccccc2C1=O`, the growth inhibition in test [1] was 26.6%; in test [2] it was 1.2%; in test [3] it was 24.6%; in test [4], 25.9%; in test [5], 8.1%; in test [6] it was 40%.

For the molecule `CCCCCCCCCCCCCCCCCCNc1nc(=O)n(C2CC(O)C(COP(=O)(O)O)O2)cc1F` (stereo unspecified), the growth inhibition is 12.9% in test [1]; 12.6% in test [2]; 16.8% in test [3]; 17% in test [4]; 9.25% in test [5]; -23% in test [6].

Consider `Nc1nc(N)nc(-c2ccccc2N)n1`, for which the growth inhibition was 2.2% in test [1]; -7.5% in test [2]; -14.2% in test [3]; -45% in test [4]; -22.8% in test [5]; 5.6% in test [6].

With `O=[N+]([O-])c1ccc(/C(=C/c2ccc(Cl)cc2Cl)S(=O)(=O)C(Cl)Cl)o1`, the growth inhibition is 98.3% (active) in test [1]; 98.8% (active) in test [2]; 99.1% (active) in test [3]; 99.1% (active) in test [4]; 98.2% (active) in test [5]; 98% (active) in test [6].

For the molecule `Cc1nc2c(=O)n3c4c(cccc4c2o1)CCC3`, the growth inhibition in test [1] is 14.4%; in test [2] it was 10.4%; in test [3] it was 21.6%; in test [4], 14.5%; in test [5], 14.5%; in test [6], -48.4%.
